TDP1 cell noCPT = qHTS for Inhibitors of human tyrosyl-DNA phosphodiesterase 1 (TDP1): qHTS in cells in absence of CPT; DT40 Tdp1-/- hTDP1 cells, no CPT, ATP luminescence, 48 h; Potency, µM (doses to about 46.2 µM), for the others: top-dose activity change, negative = growth inhibition, actives largely listed as inhibitors; 420,000 tested, 15% active; AID 686978, 2013; note: nearly all actives have a fitted effect of over 55% in size
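Readout: luminescence from CellTiter-Glo after 30 min in the dark at RT. Cells: DT40 Tdp1-/- with stable hTDP1, 400/well. Exposure: compounds alone, ≥48 hr, 37 °C.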
TDP1 block = inhibitors of human tyrosyl-DNA phosphodiesterase TDP1; Q9NUW8; recombinant TDP1, AlphaScreen DNA substrate cleavage; Potency, µM (highest dose often 130 µM), for inactives: at the top dose activity change, negative = inhibition, usual class: inhibitors; 350,000 tested, 0.28% active; AID 485290; note: nearly all actives have a fitted effect of over 40% in size
Target sequence (Q9NUW8 whole entry, looked up): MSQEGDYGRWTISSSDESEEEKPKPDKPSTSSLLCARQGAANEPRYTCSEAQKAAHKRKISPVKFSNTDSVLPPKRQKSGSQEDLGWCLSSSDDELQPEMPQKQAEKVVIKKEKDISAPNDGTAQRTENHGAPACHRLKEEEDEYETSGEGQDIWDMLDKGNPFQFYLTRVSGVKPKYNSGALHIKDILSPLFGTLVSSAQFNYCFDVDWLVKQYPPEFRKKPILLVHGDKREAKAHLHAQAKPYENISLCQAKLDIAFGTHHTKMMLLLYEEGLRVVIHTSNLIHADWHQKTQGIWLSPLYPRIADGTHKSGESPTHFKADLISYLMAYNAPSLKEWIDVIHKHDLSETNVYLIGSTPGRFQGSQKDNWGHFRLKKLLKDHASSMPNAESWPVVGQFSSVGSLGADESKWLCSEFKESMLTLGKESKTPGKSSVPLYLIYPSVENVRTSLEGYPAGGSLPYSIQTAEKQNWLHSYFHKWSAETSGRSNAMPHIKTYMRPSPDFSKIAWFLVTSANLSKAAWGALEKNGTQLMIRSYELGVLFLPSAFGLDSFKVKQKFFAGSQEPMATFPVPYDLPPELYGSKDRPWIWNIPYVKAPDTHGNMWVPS
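E. coli-derived human Tdp1, 1 nM final. Cpd preinc 15 min RT; substrate 15 nM final, 5 min RT; AS bead mix 10 ug/ml final, 10 min RT. Signal loss = tyrosine-FITC cleavage. No-enzyme wells = max signal.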
Gal4-VP16 FLuc = Gal4-VP16 reporter inhibition counter-screen; Potency, µM (titrated, usually from 53.6 µM), for inactives: top-dose activity, negative = inhibition, usual class: inhibitors; 310,000 tested, 3.5% active; AID 2546; Drosophila S2 Gal4-VP16 UAS-luciferase, luminescence, 20 h;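 note: Gal4-VP16 expression switched on by copper sulfate through the metallothionein promoter; nearly all actives have a fitted effect of over 50% in size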
TDP1 cell CPT = growth inhibition of DT40 Tdp1-/-;hTDP1 cells with camptothecin (screen for TDP1 inhibitors) | chicken DT40 Tdp1-/-;hTDP1 cells + 20 nM CPT, ATP luminescence, 48 h | Potency, µM (highest dose often 46.2 µM), for inactives: at the top dose activity change, negative = growth inhibition, hits mostly inhibitors | 420,000 tested, 12% active | AID 686979; note: nearly all actives have a fitted effect of over 55% in size
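Chicken DT40 Tdp1-/- cells complemented with human TDP1, 400 cells/well, exposed to compounds plus 20 nM camptothecin for at least 48 h at 37 C; viability read as ATP content by CellTiter-Glo luminescence.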
RORgamma inh = inhibitors of mouse ROR gamma transcriptional activity; 310,000 tested, 5.4% active; Potency, µM (series often up to 53.6 µM), inactives show top-dose activity change, negative = inhibition, hits mostly inhibitors; Drosophila S2 Gal4-RORgamma UAS-luciferase reporter, 20 h; note: nearly all actives have a fitted effect of over 60% in size
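Luciferase reporter read in Schneider cells carrying Gal4-RORγ (mouse) and UAS-Photinus luciferase; cells given compound 1 h before 700 uM copper sulfate induction, then incubated 20 h at ambient temperature.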
The depositor's hits bear a star; ? = inconclusive; nt = not tested or not shown; [ ] = another dose, or the depositor's remark. Shown are actives, neighbours in structure and some others; about 19% of the full set was active somewhere. Calls come from the whole dose curve; as a rule, active = well fitted curve in the direction sought with a large enough effect; inconclusive = small, poorly fitted or top-dose-only effect, or another doubt; inactive = no such curve, though single readings can be large; an effect the other way counts as inactive or inconclusive. % is set by controls: 0 for no effect and ±100 for the full control effect; potency is the fitted concentration of half-maximal effect.

SMILES | TDP1 cell noCPT | TDP1 block | Gal4-VP16 FLuc | TDP1 cell CPT | RORgamma inh
CNC(=O)c1cccc(NC(=O)c2ccccc2OCc2ccccc2)c1 | ? | 3% | -11% | ? | 4%
Cn1nc(C(=O)Nc2nc3ccccc3[nH]2)c2ccccc2c1=O | 16µM* | 7% | ? | 18µM* | ?
O=C1NCCN1CCNS(=O)(=O)c1ccc2ccccc2c1 | -15% | 3% | -1% | -12% | 24%
CCCCSCCCNC(=O)C1CCC(CNS(=O)(=O)c2c(C)cc(C)cc2C)CC1 (stereo not drawn) | 18µM* | 3% | nt | 15µM* | nt
COc1cccc(/C=C(/C(=O)OCC(=O)NC2CCCC(C)C2C)c2ccccc2)c1 (stereo not drawn) | 21µM* | 1% | ? | ? | ?
COc1cc(Br)cc2cc(C(=O)N3CCOCC3)c(=O)oc12 | -13% | 2% | -4% | 1% | -10%
Cc1ccc(N(C(C)C(=O)Nc2ccc(S(=O)(=O)N3CCOCC3)cc2)S(C)(=O)=O)cc1C (stereo not drawn) | -37% | -4% | -1% | ? | 39%
CCN(CC)C(=O)CSc1nnc(-c2cccnc2)n1CCc1ccccc1 | 0% | 2% | -4% | -1% | 3%
CCOC(=O)Cn1nnnc1C(CC)N(Cc1cccs1)Cc1cc2cc(C)ccc2[nH]c1=O (stereo not drawn) | ? | 1% | 2% | ? | 32%
Cc1ccc(S(=O)(=O)N2CCC(C(=O)N[C@@H](C)C(=O)NC3CCS(=O)(=O)C3)CC2)cc1 (stereo partly drawn) | nt | 8% | -6% | nt | 8%
COc1ccc(C(=O)N2CC(=O)Nc3ccc(C)cc3C2c2ccc(F)cc2)c(OC)c1 (stereo not drawn) | ? | 0% | nt | 21µM* | nt
Cc1ccc(S(=O)(=O)Nc2ccccc2CNc2ccc(Br)cn2)cc1 | 29µM* | 0% | ? | ? | ?
Oc1[nH]c2ccccc2c1N=NC(=S)N1CCOCC1 | 1.5µM* | 8% | 2.8µM* | 1.6µM* | 0.1µM*
CCC(=O)OCCn1c(=O)c2cc3c(=O)n(CCOC(=O)CC)c(=O)c3cc2c1=O | -12% | -3% | -9% | -2% | 27%
Cc1ccc(-c2cc(-c3ccccc3[N+](=O)[O-])[nH]n2)c(O)c1 | ? | 10% | ? | ? | 18µM*
O=C([C@@H]1C[C@@H](Sc2nc3ccccc3[nH]2)CN1Cc1ccc(Cl)cc1)N1CCN(c2ccccc2F)CC1 | 21µM* | nt | nt | ? | nt
CC1Cc2ccccc2N1c1ncnc(N)c1[N+](=O)[O-] (stereo not drawn) | 1.5µM* | 2% | ? | 4.1µM* | 4.5µM*
Cc1cc(Br)cn2c(Cc3ccccc3)c(-c3ccc(C#N)cc3)nc12 | ? | nt | nt | 18µM* | nt
COc1ccc(-c2nc3sc(CCNC(=O)C(=O)Nc4c(C)cccc4C)c(C)n3n2)cc1 | -13% | -8% | nt | -6% | nt
N#Cc1c(N2CCCC2)ccc(Br)c1Cl | -26% | nt | -7% | -23% | 6%
Cc1noc(C)c1COC(=O)C1COc2ccccc2O1 (stereo not drawn) | -8% | 0% | -2% | 7% | -23%
CC1(NC(=O)c2cccc(S(=O)(=O)N3CCCc4ccccc43)c2)CCS(=O)(=O)C1 (stereo not drawn) | ? | -21%[0.505 µM] | nt | -26% | nt
c1cc(N2CCCCC2)nc(N2CCCCC2)n1 | ? | nt | nt | -27% | nt
CC1CN(C(=O)COC(=O)c2ccc(Cl)c(N)c2)CC(C)O1 (stereo not drawn) | -16% | 6% | 5% | 7% | 0%
CC(C)(C)OC(=O)N1CCC(c2c(C(=O)N3CCC(c4ccccc4)C3)cnn2-c2ccc(Cl)cc2)CC1 (stereo not drawn) | 16µM* | 0% | nt | 13µM* | nt
Cc1cc(C)cc(NC(=O)C2CCN(C(=O)c3cccs3)CC2)c1 | -7% | 7% | -30% | ? | -5%
